Test results: paper PMC5540273 (PLoS ONE, 2017)

System: FGFR3
Conditions: concentration: 1 μM, replicates: in singlicate; n = 1
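Also: KINOMEscan kinase panel screen.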

Structure (SMILES)	%Inh [%]
N#Cc1c(N2CCOCC2)sc(-c2ccn[nH]2)c1-c1ccc(Cl)cc1	0
c1ccc(-c2cc(-c3c[nH]nc3-c3ccccn3)ccn2)cc1 [GW576604]	0
O=C(NCCCN1CCOCC1)c1cccc(Nc2nccc(Nc3ccc(Oc4ccccc4)cc3)n2)c1 [GW663929]	30
CCCCCc1nc2c(N)ncnc2n1CCCCC [SKF-97255]	0
Cc1c(Cn2c(C)nn3c(=O)cc(N4CCOC(C)C4)nc23)cccc1C(F)(F)F (stereo not drawn) [GSK2344444]	4
O=C(NCCNc1ccnc(Nc2ccc(F)cc2)n1)c1cc2ccccc2s1 [GSK1379874]	6
CC(C)Oc1ccc2c(-c3ccnc(Nc4ccc(N5CCN(C)CC5)cc4)n3)cnn2n1 [GW696155]	12
COc1cc2c(cc1OCCN1CCN(C)CC1)ncc1c3ccc(C#N)cc3[nH]c21	0
CC(=O)Nc1ccc(COc2ccc(Nc3ccnc4cc(-c5ccccn5)ccc34)cc2)cc1.Cl [GW440148]	14
CC(C)(C)n1cnc2c(N)ncnc21 [SKF-97359]	0
CN(C1=C(c2ccccc2)C(=O)NC1=O)c1ccccc1 [SB-334860]	24
Cl.Nc1ncnc2occ(-c3ccc(NC(=O)Nc4cc(C(F)(F)F)ccc4F)cc3)c12 [SB-707548]	63
NS(=O)(=O)c1cccc(-c2ccc3nccc(-c4cccc(S(N)(=O)=O)c4)c3c2)c1 [GW867253]	0
NS(=O)(=O)c1cccc(-c2ccc3ncc(N4CCOCC4)nc3c2)c1 [GSK1535721]	22
COc1ccc(CNC(=O)NC2CCN(c3ccnc(Nc4ccc(OC)cc4)n3)C2)cc1 (stereo not drawn) [GSK1379727]	18
Cc1nnc(-c2ccc(C)c(-c3ccc(C(=O)Nc4ccc(NS(C)(=O)=O)cc4)cc3)c2)o1 [GW702865]	11
Cc1nnc(-c2ccc3occ(-c4ccc(C(C)O)cc4)c3c2)o1 (stereo not drawn)	22

Structure (SMILES)	%Inh [%]
[2H]C([2H])(c1cccc(C(F)(F)F)c1C)n1ccn2c(=O)nc(N3CCOCC3)cc12 [GSK2336394]	14
NCC(NC(=O)c1cc(-c2cn[nH]c2)c(-c2ccnc3[nH]ccc23)s1)c1ccccc1.O=C(O)C(F)(F)F.O=C(O)C(F)(F)F (stereo not drawn) [GSK1325775]	0
O=C(NCCNc1ccnc(Nc2ccc(F)cc2)n1)Nc1ccccc1F [GSK1379880]	0
COc1ccc(S(=O)(=O)NC2CCN(c3cc(C)nc(Nc4cccc(C#N)c4)n3)CC2)cc1.O=C(O)C(F)(F)F [GSK1653539]	21
O=C1NC(=O)C(N2CCc3ccccc32)=C1c1cccc(Cl)c1 [SB-408010]	0
O=c1cc(N2CCOCC2)nc2n(Cc3cccc(Cl)c3Cl)c(C3CC3)nn12 [GSK2358994]	0
O=c1cc(N2CCOCC2)nc2n(Cc3cccc(F)c3)ccn12 [GSK2297430]	14
Cl.Cl.Cl.Fc1ccc(-c2ncn(C3CCNCC3)c2-c2ccnc(Nc3ccccc3)n2)cc1 [SB-238039]	0
CSc1ccc(-c2cc3ncnc(SCC(=O)O)c3s2)cc1	0
O=C(c1ccc(-c2cc(-c3c[nH]nc3-c3ccccn3)ccn2)cc1)N1CCOCC1 [GW812171]	0
COc1ccc(Nc2nccc(N3CCC(NC(=O)Nc4cc(C)ccc4C)C3)n2)cc1 (stereo not drawn) [GSK1379741]	0
Fc1ccc(-c2nn3c(OCC(F)(F)F)cccc3c2-c2ccncc2)cc1 [GW514784]	0
N#Cc1ccc(-c2cc(-c3c[nH]nc3-c3ccccn3)ccn2)cc1 [GW693028]	0
COc1cc2ncn(-c3cc(OCc4sccc4Cl)c(C(N)=O)s3)c2cc1OC [GSK448459]	13
NS(=O)(=O)CCc1cccc(Nc2nccc(-c3c(-c4cccc(NC(=O)c5c(F)cccc5F)c4)nn4ccccc34)n2)c1 [GSK336735]	36
O=C(Nc1n[nH]c2cc(-c3cccc(F)c3)ccc12)C1CC1 [SB-735464]	0

System: FGFR4
Conditions: concentration: 1 μM, replicates: in singlicate; n = 1

Structure (SMILES)	%Inh [%]
N#Cc1c(N2CCOCC2)sc(-c2ccn[nH]2)c1-c1ccc(Cl)cc1	0
c1ccc(-c2cc(-c3c[nH]nc3-c3ccccn3)ccn2)cc1 [GW576604]	67
O=C(NCCCN1CCOCC1)c1cccc(Nc2nccc(Nc3ccc(Oc4ccccc4)cc3)n2)c1 [GW663929]	54
CCCCCc1nc2c(N)ncnc2n1CCCCC [SKF-97255]	0
Cc1c(Cn2c(C)nn3c(=O)cc(N4CCOC(C)C4)nc23)cccc1C(F)(F)F (stereo not drawn) [GSK2344444]	0
O=C(NCCNc1ccnc(Nc2ccc(F)cc2)n1)c1cc2ccccc2s1 [GSK1379874]	0
CC(C)Oc1ccc2c(-c3ccnc(Nc4ccc(N5CCN(C)CC5)cc4)n3)cnn2n1 [GW696155]	0
COc1cc2c(cc1OCCN1CCN(C)CC1)ncc1c3ccc(C#N)cc3[nH]c21	22
CC(=O)Nc1ccc(COc2ccc(Nc3ccnc4cc(-c5ccccn5)ccc34)cc2)cc1.Cl [GW440148]	0
CC(C)(C)n1cnc2c(N)ncnc21 [SKF-97359]	0
CN(C1=C(c2ccccc2)C(=O)NC1=O)c1ccccc1 [SB-334860]	18
Cl.Nc1ncnc2occ(-c3ccc(NC(=O)Nc4cc(C(F)(F)F)ccc4F)cc3)c12 [SB-707548]	71
NS(=O)(=O)c1cccc(-c2ccc3nccc(-c4cccc(S(N)(=O)=O)c4)c3c2)c1 [GW867253]	0
NS(=O)(=O)c1cccc(-c2ccc3ncc(N4CCOCC4)nc3c2)c1 [GSK1535721]	15
COc1ccc(CNC(=O)NC2CCN(c3ccnc(Nc4ccc(OC)cc4)n3)C2)cc1 (stereo not drawn) [GSK1379727]	0
Cc1nnc(-c2ccc(C)c(-c3ccc(C(=O)Nc4ccc(NS(C)(=O)=O)cc4)cc3)c2)o1 [GW702865]	0
Cc1nnc(-c2ccc3occ(-c4ccc(C(C)O)cc4)c3c2)o1 (stereo not drawn)	19

Structure (SMILES)	%Inh [%]
[2H]C([2H])(c1cccc(C(F)(F)F)c1C)n1ccn2c(=O)nc(N3CCOCC3)cc12 [GSK2336394]	5
NCC(NC(=O)c1cc(-c2cn[nH]c2)c(-c2ccnc3[nH]ccc23)s1)c1ccccc1.O=C(O)C(F)(F)F.O=C(O)C(F)(F)F (stereo not drawn) [GSK1325775]	0
O=C(NCCNc1ccnc(Nc2ccc(F)cc2)n1)Nc1ccccc1F [GSK1379880]	11
COc1ccc(S(=O)(=O)NC2CCN(c3cc(C)nc(Nc4cccc(C#N)c4)n3)CC2)cc1.O=C(O)C(F)(F)F [GSK1653539]	0
O=C1NC(=O)C(N2CCc3ccccc32)=C1c1cccc(Cl)c1 [SB-408010]	0
O=c1cc(N2CCOCC2)nc2n(Cc3cccc(Cl)c3Cl)c(C3CC3)nn12 [GSK2358994]	0
O=c1cc(N2CCOCC2)nc2n(Cc3cccc(F)c3)ccn12 [GSK2297430]	1
Cl.Cl.Cl.Fc1ccc(-c2ncn(C3CCNCC3)c2-c2ccnc(Nc3ccccc3)n2)cc1 [SB-238039]	0
CSc1ccc(-c2cc3ncnc(SCC(=O)O)c3s2)cc1	0
O=C(c1ccc(-c2cc(-c3c[nH]nc3-c3ccccn3)ccn2)cc1)N1CCOCC1 [GW812171]	0
COc1ccc(Nc2nccc(N3CCC(NC(=O)Nc4cc(C)ccc4C)C3)n2)cc1 (stereo not drawn) [GSK1379741]	0
Fc1ccc(-c2nn3c(OCC(F)(F)F)cccc3c2-c2ccncc2)cc1 [GW514784]	0
N#Cc1ccc(-c2cc(-c3c[nH]nc3-c3ccccn3)ccn2)cc1 [GW693028]	12
COc1cc2ncn(-c3cc(OCc4sccc4Cl)c(C(N)=O)s3)c2cc1OC [GSK448459]	0
NS(=O)(=O)CCc1cccc(Nc2nccc(-c3c(-c4cccc(NC(=O)c5c(F)cccc5F)c4)nn4ccccc34)n2)c1 [GSK336735]	0
O=C(Nc1n[nH]c2cc(-c3cccc(F)c3)ccc12)C1CC1 [SB-735464]	0
